The source of these data is PubChem BioAssay (NCI).

SMILES strings stand for the structures. Values joined by “and” are separate entries in the source; they are usually repeats but may differ in a detail not shown here. Equal entries are not always repeated. Compounds without any hit were thinned out: in the full panel of roughly 83,000, 20% have a hit.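 The test compound was applied at a single concentration to cells in 96-well plates for 48 hours, and percent growth was recorded.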 Active and inactive are the calls of the source. How the source made its calls: active means growth percent below 10; inactive means the rest.

Some test systems named below: NCI-H23 lung; NCI-H226 lung; NCI-H322M lung; HOP-62 NSCLC; NCI-H460 lung; HOP-92 NSCLC; NCI-H522 lung; A549/ATCC NSCLC; 786-0 renal; COLO 205 colon; DU-145 prostate; K-562 leukemia; MALME-3M melanoma; MDA-MB-231 breast; RXF 393 renal; SF-268 CNS; SF-295 CNS; SF-539 CNS; UACC-257 melanoma; M14 melanoma.
Common to all, as to assay: NCI-60 one-dose screen, 48 h (100 = growth as untreated, 0 = no growth, -100 = all killed)
What all share (details): 10 µM unless noted

In the case of `O=C(CN1CCN(c2cc3c(cc2F)c(=O)c(C(=O)O)cn3C2CC2)CC1)Nc1ccc(Cl)cc1`, the growth is 94.5% (inactive) and 87.5% (inactive) in the assay on NCI-H23 lung; 80.1% (inactive) and 96.7% (inactive) in the assay on NCI-H226 lung; 53.8% (inactive) and 56% (inactive) with NCI-H322M lung; 71.7% (inactive) and 100% (inactive) with HOP-62 NSCLC; 88% (inactive) and 90.1% (inactive) in the assay with NCI-H460 lung; 78.9% (inactive) and 87.2% (inactive) with HOP-92 NSCLC. For the same compound, the growth is -13.7% (active) and 83.5% (inactive) in the assay on NCI-H522 lung; 69.2% (inactive) and 86.8% (inactive) in the assay with A549/ATCC NSCLC; 70.1% (inactive) and 83.8% (inactive) in the assay with 786-0 renal; 99.9% (inactive) and 109% (inactive) in the assay with COLO 205 colon; 99.1% (inactive) and 103% (inactive) in the assay on DU-145 prostate; 68.1% (inactive) and 67.9% (inactive) in the assay with K-562 leukemia. The growth in the assay on MALME-3M melanoma was 91.8% (inactive) and 91.1% (inactive); with MDA-MB-231 breast, 60.2% (inactive) and 70.1% (inactive); in the assay with RXF 393 renal, 74.7% (inactive) and 84.3% (inactive); in the assay on SF-268 CNS, 91.2% (inactive) and 92.5% (inactive); in the assay on SF-295 CNS it was 87.9% (inactive) and 96.6% (inactive); in the assay with SF-539 CNS, 86.9% (inactive) and 85.6% (inactive). Besides, the growth in the assay on UACC-257 melanoma was 57% (inactive) and 88.4% (inactive); in the assay on M14 melanoma, 81.8% (inactive) and 92% (inactive).

For `O=C(c1ccc(Cl)cc1)C(NCCO)c1ccc(Cl)cc1` (stereo not given), the growth with NCI-H23 lung was 90.7% (inactive) and 90.4% (inactive); in the assay on NCI-H226 lung, 93.2% (inactive) and 106% (inactive); in the assay with NCI-H322M lung, 86.4% (inactive) and 93.6% (inactive); with HOP-62 NSCLC it was 87.5% (inactive); in the assay with NCI-H460 lung, 100% (inactive) and 114% (inactive); with HOP-92 NSCLC, 72.9% (inactive) and 89.4% (inactive). Moreover, the growth with NCI-H522 lung is 92.8% (inactive) and 89.3% (inactive); in the assay on A549/ATCC NSCLC, 96.8% (inactive) and 93.8% (inactive); in the assay with 786-0 renal, 97.8% (inactive) and 93.3% (inactive); in the assay on COLO 205 colon, 112% (inactive) and 122% (inactive); in the assay on DU-145 prostate it was 108% (inactive) and 109% (inactive); with K-562 leukemia it was 90.3% (inactive) and 105% (inactive). Besides, the growth in the assay on MALME-3M melanoma is 90.2% (inactive) and 102% (inactive); in the assay on MDA-MB-231 breast, 96.3% (inactive) and 97.8% (inactive); in the assay with RXF 393 renal, 94.9% (inactive) and 108% (inactive); in the assay with SF-268 CNS it was 99% (inactive) and 85.8% (inactive); with SF-295 CNS it was 96.8% (inactive) and 103% (inactive); in the assay on SF-539 CNS, 114% (inactive) and 103% (inactive). Also, the growth was 100% (inactive) and 101% (inactive) with UACC-257 melanoma; 101% (inactive) and 104% (inactive) in the assay with M14 melanoma.

Regarding `Cc1cc(-c2ccc(NS(=O)(=O)c3ccccc3)c(C)c2)ccc1NS(=O)(=O)c1ccccc1`, the growth with NCI-H23 lung was 85% (inactive) and 97.8% (inactive); in the assay on NCI-H226 lung, 82.2% (inactive) and 92.1% (inactive); in the assay on NCI-H322M lung, 92.7% (inactive) and 121% (inactive); with HOP-62 NSCLC, 94.2% (inactive) and 111% (inactive); in the assay on NCI-H460 lung it was 78% (inactive) and 87.6% (inactive); with HOP-92 NSCLC, 83.3% (inactive) and 88% (inactive). The growth in the assay with NCI-H522 lung was 52.8% (inactive) and 64.8% (inactive); with A549/ATCC NSCLC it was 67% (inactive) and 80.5% (inactive); with 786-0 renal it was 96.8% (inactive) and 107% (inactive); with COLO 205 colon it was 91.9% (inactive) and 121% (inactive); with DU-145 prostate, 93.8% (inactive) and 94.7% (inactive); in the assay with K-562 leukemia it was 62.7% (inactive) and 65.9% (inactive). The growth was 79.6% (inactive) and 120% (inactive) in the assay on MALME-3M melanoma; 70.1% (inactive) and 74.5% (inactive) in the assay on MDA-MB-231 breast; 70.1% (inactive) and 119% (inactive) in the assay on RXF 393 renal; 91.5% (inactive) and 106% (inactive) with SF-268 CNS; 58.1% (inactive) and 99.4% (inactive) in the assay on SF-295 CNS; 108% (inactive) and 95.9% (inactive) in the assay on SF-539 CNS. For the same compound, the growth in the assay on UACC-257 melanoma was 93.6% (inactive) and 110% (inactive); in the assay with M14 melanoma it was 87.4% (inactive) and 99% (inactive).

Turning to `O=C(N/N=C/c1cccc2ccccc12)C1CC1`, the growth with NCI-H23 lung is 104% (inactive) and 89.3% (inactive); with NCI-H226 lung it was 104% (inactive) and 92.2% (inactive); in the assay on NCI-H322M lung it was 98.1% (inactive) and 101% (inactive); in the assay with HOP-62 NSCLC it was 104% (inactive) and 116% (inactive); in the assay with NCI-H460 lung it was 113% (inactive) and 104% (inactive); with HOP-92 NSCLC, 97.8% (inactive) and 95.1% (inactive). Moreover, the growth was 98.8% (inactive) and 103% (inactive) with NCI-H522 lung; 100% (inactive) and 89.2% (inactive) in the assay with A549/ATCC NSCLC; 99.9% (inactive) and 99% (inactive) with 786-0 renal; 112% (inactive) and 117% (inactive) in the assay on COLO 205 colon; 128% (inactive) and 120% (inactive) in the assay on DU-145 prostate; 92.3% (inactive) and 114% (inactive) with K-562 leukemia. Besides, the growth in the assay with MALME-3M melanoma was 110% (inactive); in the assay with MDA-MB-231 breast it was 95.4% (inactive) and 91.3% (inactive); in the assay with RXF 393 renal, 111% (inactive) and 110% (inactive); in the assay on SF-268 CNS, 115% (inactive) and 104% (inactive); in the assay on SF-295 CNS it was 118% (inactive) and 92.9% (inactive); in the assay on SF-539 CNS, 111% (inactive) and 102% (inactive). Further, the growth in the assay on UACC-257 melanoma is 103% (inactive) and 100% (inactive); in the assay on M14 melanoma, 110% (inactive) and 108% (inactive).
